Assay outcomes as filed in PubChem.
Sfp inh = Sfp phosphopantetheinyl transferase inhibition. Q9F4F7. Biochemical Sfp PPTase activity, qHTS. Potency, µM, hits mostly inhibitors. actives 3.5% (n = 310,000). AID 1490;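 note: the enzyme is Sfp with the accession as filed and its product quenches rhodamine fluorescence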
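Fluorescence-quenching assay: 15 nM Sfp-PPTase preincubated 15 min at room temperature with compound, then 5 uM rhodamine-CoA and 12.5 uM BHQ-2-labelled YbbR peptide added. Fluorescence (ex 525/em 598 nm) read at start and after 30 min; difference gives rate.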
JMJD2A Tudor = blocks the human JMJD2A Tudor domain | O75164 | AID 504339 | Potency, µM (top dose mostly 114 µM), actives largely listed as inhibitors | AlphaScreen JMJD2A-Tudor / H3K4me3 peptide binding | actives 4.4% (n = 390,000); note: nearly all actives have a fitted effect of over 50% in size
BAZ2B block = BAZ2B (human) inhibition; Potency, µM (highest dose often 114 µM), most hits filed as inhibitors; Q9UIF8; AlphaScreen BAZ2B-H3K14Ac peptide displacement; actives 4.4% (n = 360,000); note: nearly all actives have a fitted effect of over 60% in size
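AlphaScreen displacement: compounds (up to 110uM) incubated 30 min at room temperature with a preformed 50 nM BAZ2B/50 nM biotinylated H3K14Ac peptide complex in PBS pH 7.4 with Tween-20. Donor and acceptor beads at 10 ug/mL final added, 20 min light-protected before reading.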
HP1b chromo inh = blocks HP1-beta chromodomain binding to methylated histone tails; AlphaScreen HP1-beta / biotin-H3K9me3 peptide binding; AID 540317; Potency, µM (top dose mostly 114 µM), usual class: inhibitors; actives 0.56% (n = 390,000); P83916; note: nearly all actives have a fitted effect of over 70% in size
Target sequence (P83916 whole entry, looked up): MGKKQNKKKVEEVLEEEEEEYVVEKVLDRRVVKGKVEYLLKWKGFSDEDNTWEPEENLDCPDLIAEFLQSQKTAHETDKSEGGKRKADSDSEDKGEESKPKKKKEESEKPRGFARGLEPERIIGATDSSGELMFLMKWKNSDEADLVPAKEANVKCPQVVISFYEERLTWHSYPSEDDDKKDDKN
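HP1-beta protein (50 nM final) preincubated 30 min at room temperature with biotinylated H3(1-18)K9me3 peptide (50 nM) in PBS pH 7.4, 0.01% Tween-20, then compound added for 30 min. AlphaScreen streptavidin donor/nickel chelate acceptor beads (10 ug/mL final), 30 min dark, luminescence read.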
TDP1 inh = TDP1 (human) enzyme inhibition; recombinant TDP1, AlphaScreen DNA substrate cleavage; Potency, µM (titrated, usually from 130 µM), hits mostly inhibitors; Q9NUW8; actives 0.28% (n = 350,000); note: nearly all actives have a fitted effect of over 40% in size
Target sequence (Q9NUW8 whole entry, looked up): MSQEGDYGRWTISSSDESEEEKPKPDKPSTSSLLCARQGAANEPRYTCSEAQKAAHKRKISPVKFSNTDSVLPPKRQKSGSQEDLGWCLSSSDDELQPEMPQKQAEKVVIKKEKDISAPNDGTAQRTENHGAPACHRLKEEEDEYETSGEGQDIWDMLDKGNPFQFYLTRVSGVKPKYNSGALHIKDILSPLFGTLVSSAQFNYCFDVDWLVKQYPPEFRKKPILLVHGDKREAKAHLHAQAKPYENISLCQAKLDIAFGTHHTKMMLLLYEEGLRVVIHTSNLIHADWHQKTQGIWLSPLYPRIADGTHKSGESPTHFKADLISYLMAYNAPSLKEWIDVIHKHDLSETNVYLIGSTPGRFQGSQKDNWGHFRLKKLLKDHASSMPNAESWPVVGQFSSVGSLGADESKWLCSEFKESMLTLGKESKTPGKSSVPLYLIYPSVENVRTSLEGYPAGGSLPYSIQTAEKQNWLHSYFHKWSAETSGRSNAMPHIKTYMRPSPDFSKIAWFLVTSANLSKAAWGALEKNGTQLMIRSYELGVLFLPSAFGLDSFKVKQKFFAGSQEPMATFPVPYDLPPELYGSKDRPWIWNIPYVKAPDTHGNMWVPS
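Compounds were preincubated with Tdp1 (1 nM final) for 15 min at room temperature before substrate (15 nM final) started a 5 min reaction; beads (10 ug/ml final) were then added for 10 min before AlphaScreen detection.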
G9a block = G9a (human) methyltransferase inhibition | Potency, µM (series often up to 102 µM), most hits filed as inhibitors | AID 504332 | G9a H3K9 monomethylation, AlphaScreen, 2 h | Q96KQ7 | actives 8.8% (n = 350,000); note: nearly all actives have a fitted effect of over 75% in size
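Readings reflect AlphaScreen signal from monomethyl-H3K9 antibody detection. HMT at 20 nM; substrate b-H3K9 500 nM; cofactor SAM 20 uM; 2 h RT reaction; compounds tested as titrations in qHTS with 15 min preincubation.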
Large screens that a line does not name were inactive. In the library only some 12% were active in any assay of this set; here they are far more common. Calls come from the whole dose curve; as a rule, active = well fitted curve in the direction sought with a large enough effect; inconclusive = small, poorly fitted or top-dose-only effect, or another doubt; inactive = no such curve, though single readings can be large; an effect the other way counts as inactive or inconclusive.

O=C(NCC(c1cccnc1)N1CCc2ccccc21)c1ccc(Cl)cc1 (centres undefined)	none (no result: Sfp inh)
Cc1ccc(NCC(=O)Nc2cccc(F)c2)cc1S(=O)(=O)N1CCCCCC1	none
Cc1ccc(S(=O)(=O)N2CCCCC2)cc1C(=O)Nc1ccccn1	none (no result: G9a block)
COc1cccc(Cn2c(=O)n(CC3CCC(C(=O)N4CCOCC4)CC3)c(=O)c3sccc32)c1 (centres undefined)	none (no result: Sfp inh)
COc1ccc(C2=NN(C(C#N)c3ccc(OC)c(OC)c3)C(c3ccccc3)C2)cc1 (centres undefined)	G9a block inconclusive
CC(=O)Nc1ccc(S(=O)(=O)Nc2nc3ccccc3nc2Sc2nncn2C)cc1	Sfp inh inconclusive, G9a block inconclusive
CCOC(=O)c1[nH]c2ccccc2c1NC(=O)c1ccco1	Sfp inh 50µM
Oc1cccc(C2c3[nH]c4ccccc4c3CCN2Cc2ccc3c(c2)CCO3)c1 (centres undefined)	JMJD2A Tudor 56µM, BAZ2B block 45µM
COc1ccc(C2=C(O)C(C)N(c3ccccc3)C2=N)cc1OC (centres undefined)	none
O=C1C=CC(=O)N1c1ccc(Sc2ccc([N+](=O)[O-])cc2)cc1	Sfp inh 8.9µM, BAZ2B block inconclusive, G9a block 8.9µM (no result: JMJD2A Tudor, HP1b chromo inh)
Cc1ccc(C(=O)NC(=S)Nc2cccnc2Cl)cc1	Sfp inh 56µM, G9a block inconclusive
Cc1occc1C(=O)NNC(=O)Nc1ccc(Cl)c(Cl)c1	JMJD2A Tudor 50.1µM
S=C1NC2=C(CCC/C2=C\c2ccccc2)C(c2ccccc2)N1 (centres undefined)	Sfp inh 22.4µM, JMJD2A Tudor inconclusive, BAZ2B block inconclusive, G9a block 8.91µM
O=C1/C(=C\c2ccc(O)cc2)SC(=S)N1/N=C/c1ccc(O)cc1	BAZ2B block inconclusive (no result: G9a block)
O=C(c1cc(COc2ccc(F)cc2Cl)on1)N(CCO)Cc1cccs1	none
N/C(=N\OC(=O)c1cc(Br)ccc1Cl)c1ccccn1	G9a block 56.2µM
COc1cc(C(C)=O)ccc1OCC(O)Cn1nc(C)c(C(C)=O)c1C (centres undefined)	none (no result: TDP1 inh, G9a block)
Cc1cccc(C(C(=O)NCc2ccc(F)cc2)N(C(=O)c2csnn2)C2CC2)c1 (centres undefined)	none
C=CC[n+]1c(-c2ccc(OCC)cc2)csc1NNC(=O)Nc1ccccc1	JMJD2A Tudor 22µM, BAZ2B block 10µM, HP1b chromo inh 14µM, G9a block inconclusive
CCc1nnc(N2C(=N)SCC2=O)s1	Sfp inh 50µM, JMJD2A Tudor 28µM, BAZ2B block 79µM, G9a block 28µM
O=c1ccc2ccc(O)cc2o1	none (no result: BAZ2B block, G9a block)
CCN1CCN(CCCN(Cc2ccco2)C(=S)Nc2ccc(Cl)c(C)c2)CC1	G9a block inconclusive
C=C(C)C(O)/C=C/c1ccccc1OC (centres undefined)	none (no result: JMJD2A Tudor, BAZ2B block, HP1b chromo inh, G9a block)
Cc1ccc(NC(=O)Cn2c(=O)n(CCCCCC(=O)NCc3ccc(F)cc3)c(=O)c3sccc32)cc1C	none (no result: Sfp inh)
CCc1ccc(CNC(=O)CN2C(=O)c3cccnc3Oc3ccc(Cl)cc32)cc1	none (no result: Sfp inh)
CC1=C(C)/C(=N\OS(=O)(=O)c2ccc(C)cc2)C=CC1=O	Sfp inh 32µM, JMJD2A Tudor 56µM, BAZ2B block 25µM, HP1b chromo inh inconclusive, G9a block 20µM
Cc1cc(NCCCn2ccnc2)n2nc(C)c(-c3ccc(Cl)cc3)c2n1	JMJD2A Tudor inconclusive, BAZ2B block 32µM, G9a block inconclusive
O=C(NO)c1cc(OCC(F)(F)F)ccc1OCC(F)(F)F	G9a block 79µM
Cc1nn(CC(=O)Nc2cc(S(=O)(=O)N3CCOCC3)ccc2Cl)c(C)c1[N+](=O)[O-]	none (no result: Sfp inh)
COc1ccccc1/C=C(/C(=O)OCC(=O)Nc1ccc(N(C)C)cc1)c1ccccc1	JMJD2A Tudor inconclusive, BAZ2B block 10µM, HP1b chromo inh inconclusive, G9a block 10µM
COc1ccccc1CNC(=O)c1ccc(-c2nc(CS(=O)(=O)c3ccc(C)cc3)c(C)o2)cc1	none (no result: Sfp inh)
O=C(O)c1cc(N/N=C/c2ccc(-c3ccc(F)cc3)o2)ccc1Cl	BAZ2B block inconclusive, G9a block 50µM
O=C(COc1ccc2ccccc2c1)NCCNC(=O)COc1ccc2ccccc2c1	BAZ2B block inconclusive, G9a block inconclusive
O=C(/C=C/c1ccco1)N1CCc2ccccc21	Sfp inh inconclusive, G9a block 40µM (no result: BAZ2B block)
Cc1ccc(C)c(NC(=O)CSc2nnc(C)n3c2cc2occc23)c1	none (no result: Sfp inh)
COc1ccc(S(=O)(=O)Nc2ccc3c(c2)C(=O)N([C@H](C)CO)C[C@H](C)[C@@H](CN(C)S(=O)(=O)c2cccs2)O3)cc1	none (no result: Sfp inh, BAZ2B block, G9a block)
O=C(c1ccc(=O)oc1)N1CCOCC1	JMJD2A Tudor 45µM, BAZ2B block 50µM, HP1b chromo inh 22µM, G9a block 22µM (no result: TDP1 inh)
O=C(NCCCn1ccnc1)/C(=C\c1ccc(Br)cc1)NC(=O)c1ccccc1	JMJD2A Tudor inconclusive
Cc1ccc(S(=O)(=O)N(C)C)cc1NC(=O)C1CCCCC1	none (no result: G9a block)
COc1cc(/C=C2/C(=O)NN(c3cccc(F)c3)C2=O)ccc1OC(=O)c1ccco1	Sfp inh 56.2µM, BAZ2B block inconclusive, G9a block 28.2µM
CC(C)OCCCNc1nc(Cl)nc2c1cnn2C	none (no result: Sfp inh, BAZ2B block, TDP1 inh, G9a block)
Cc1ccc2nc(/N=C(\N)NC(=O)N3c4ccccc4Sc4ccccc43)nc(C)c2c1	G9a block 50µM
Cc1nc(-c2c(C(=O)NNC(=O)Nc3c(C)cccc3C)noc2C)cs1	none
O=C(Oc1ccc(Br)cc1C(=S)N1CCOCC1)c1ccc([N+](=O)[O-])cc1[N+](=O)[O-]	Sfp inh 50.1µM, JMJD2A Tudor inconclusive, BAZ2B block inconclusive, HP1b chromo inh inconclusive, G9a block 8.91µM
O=C(NCCc1ccccc1)C(=O)NCC1OCCN1S(=O)(=O)c1ccc(Br)cc1 (centres undefined)	none
CCOC(=O)C(C(=O)OCC)c1cc(Br)c2noc3c2c1C(=O)c1ccccc1-3	Sfp inh 0.71µM, JMJD2A Tudor 50µM, BAZ2B block 7.9µM, HP1b chromo inh inconclusive, G9a block 2.5µM
CCCCC(=O)Nc1sc(C(=O)N(CC)CC)c(C)c1C(=O)OC	Sfp inh 13µM, JMJD2A Tudor 71µM, HP1b chromo inh inconclusive, G9a block 2.2µM
CCOc1ccc(NC(=O)CN2CCN(Cc3c(F)cccc3F)CC2)cc1	none (no result: TDP1 inh)
O=C(Nc1cccnc1)c1cc(S(=O)(=O)N2CCOCC2)ccc1Br	none
Cc1ccc(Cl)cc1N1CCN(Cc2nc3ccsc3c(=O)[nH]2)CC1	G9a block 2.8µM
CC1(C)C(=O)C(c2ccccc2)=C2CN3C(=O)N(CCc4ccccc4)C(=O)C3(Cc3ccc(C(F)(F)F)cc3)C=C21 (centres undefined)	none (no result: JMJD2A Tudor, BAZ2B block, HP1b chromo inh, G9a block)
CC(=O)Cc1cc(=O)c2c(C)cc(O)c(C3OC(CO)C(O)C(O)C3O)c2o1 (centres undefined)	none (no result: TDP1 inh)
CC(=O)Oc1ccc(C(=O)O)c(OC(C)=O)c1	none
C=CC[n+]1c(-c2ccc(Cl)cc2Cl)csc1Nc1c(C)n(C)n(-c2ccccc2)c1=O	JMJD2A Tudor inconclusive, BAZ2B block 40µM, HP1b chromo inh inconclusive, G9a block inconclusive
O=S(=O)(c1cccc(Br)c1)N1CCN(CCc2ccccc2)CC1	none (no result: TDP1 inh)
CCc1ccc(N=C2NC(=O)/C(=C/c3ccc(OCC(=O)O)cc3)S2)cc1	JMJD2A Tudor inconclusive, BAZ2B block 50.1µM, G9a block 50.1µM (no result: TDP1 inh)
